FXN GAA850 act – increases GAA850 frataxin promoter reporter activity | HEK293 lucGAA850 FXN promoter luciferase reporter, 24 h; percent of 10 µM SAHA response | activation, % at 6 µM | actives 0.56% (n = 360,000) | AID 540364;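 active = activation above the average of all compounds screened plus 3 SD, cutoff fixed separately per campaign, cut at about 7.5% in these data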;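 note: 0% = DMSO wells and 100% = 10 µM SAHA wells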
esBAF inh – SWI/SNF esBAF complex inhibition. mouse ES cells, Bmi1-luciferase knock-in reporter, 24 h; 100% = twice the neutral-well signal. reporter increase, % at 12.5 µM. actives 2% (n = 350,000). AID 602393; in the data active = activation above about 40%; inconclusive = no clear call, values can overlap the other calls;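 note: 0% = median of the plate's neutral control wells and 100% = double that signal; a rise in the Bmi1 reporter signal indicates esBAF inhibition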
Wnt bcat act – Wnt/beta-catenin pathway activation. Wnt/beta-catenin reporter cell assay, activator, plate reader. activation, % at 9.35 µM. actives 1.2% (n = 300,000). AID 743398; in the data active = activation above about 30%, passing the limit was not always enough; inconclusive = no clear call, values can overlap the other calls;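 note: 0% = neutral control wells and 100% = positive control wells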
MITF TRPM1 HTS – MITF TRPM1 promoter activation in melanoma cells; actives 0.75% (n = 300,000); activation, % at 12.5 µM; SK-MEL-5 TRPM1-promoter luciferase, 24 h; % of positive control, neutral wells = 0;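 active = mean activation of at least 80% with every replicate also reaching 80%; inconclusive = mean reaches 80% but some replicate falls short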;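 note: 0% = neutral control wells and 100% = parthenolide positive control wells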
Starred values were filed as active, the others as inactive; ? = inconclusive; · = no result given; ! = not active in a repeat. Shown are actives, neighbours in structure and some others; about 2.8% of the full set was active somewhere.

SMILES	FXN GAA850 act	esBAF inh	Wnt bcat act	MITF TRPM1 HTS
CC(=O)O[C@@H]1/C=C/[C@](C)(O)C[C@@H](C)C/C=C/[C@H]2[C@@H]3O[C@]3(C)[C@@H](C)[C@H]3[C@H](Cc4ccccc4)NC(=O)[C@@]312	18.2*	-10.9	·	·
COc1ccc(-c2cc(=NCC(=O)O)c3ccccc3o2)cc1	3.3	46.7*	·	10.6
CC=Cc1ccc2n(c1=O)C[C@H]1[C@H](CO)[C@@H](C(=O)OC)[C@@H]2N1CC1CCCCC1 (mixture of isomers)	·	-2.2	·	·
COC(=O)[C@@H]1[C@@H](CO)[C@@H]2Cn3c(ccc(-c4cccc(F)c4)c3=O)[C@H]1N2Cc1cccnc1	·	-1.8	·	·
CC/C(=N\NC(N)=O)c1c(O)[nH]c(=O)[nH]c1=O	1.1	·	73.6*	-1.5
c1ccc(CN2CCc3nc4ccccc4cc3C2)cc1	2.9	52.5*	18.6	·
O=[N+]([O-])c1ccccc1CNCCc1ccc(F)cc1	4.4	40.9*	·	21.1
O=[N+]([O-])c1ccccc1CNCCc1c[nH]c2ccccc12	1.0	-1.6	0.6	-12.7
CC(C)CC#Cc1ccc([C@@H]2[C@H]3CN(C(=O)Cc4ccccn4)CCCCN3[C@H]2CO)cc1	·	-3.7	·	·
COC(=O)[C@H]1[C@H](CO)[C@H]2Cn3c(ccc(-c4cccnc4)c3=O)[C@@H]1N2S(=O)(=O)c1ccccc1F	·	-1.5	·	·
COC(=O)[C@@H]1[C@@H](CO)[C@@H]2Cn3c(ccc(-c4ccc(F)cc4)c3=O)[C@H]1N2Cc1cccnc1	·	0.2	·	·
c1cc2c(cc1N1CCCCC1)CNCc1cnnn1-2	·	-0.8	-0.7	·
CC=Cc1ccc2n(c1=O)C[C@@H]1[C@@H](CO)[C@H](C(=O)OC)[C@H]2N1CC1CCCCC1 (mixture of isomers)	·	0.8	·	·
C[C@]12CC[C@H]3[C@@H](CCC4=CC(=O)CC[C@@]43C)[C@@H]1CC[C@@H]2O	2.8	5.3	33.3*!	-25.0
COC(=O)[C@H]1[C@H](CO)[C@H]2Cn3c(ccc(C4=CCCCC4)c3=O)[C@@H]1N2C(=O)NC(C)C	·	-0.2	·	·
Cc1cc(C(=O)N=Nc2c(O)n(C)c3ccccc23)c(C)o1	4.2	35.7	·	87.0*
Cc1ccc(-c2nn(Cc3ccccc3)cc2C=O)cc1	5.6	·	55.2*	43.6
CC(=O)c1ccc(OC(=O)N(C)c2ccccc2)cc1	3.1	·	27.1	35.9
COC(=O)[C@@H]1[C@@H](CO)[C@@H]2Cn3c(ccc(-c4ccccc4)c3=O)[C@H]1N2C(=O)c1ccccc1F	·	-4.5	·	·
CN1C(=O)NC(=O)C(C)(C2=CCCCC2)C1=O (stereo not given)	2.3	27.5	0.1	99.9*
C=C1C(=O)O[C@@H]2C[C@@H](C)[C@H]3C=CC(=O)[C@]3(O)C[C@@H]12	13.9*	11.7	8.0	-1.5
COC(=O)[C@@H]1[C@@H](CO)[C@@H]2Cn3c(ccc(-c4ccc(OC)cc4)c3=O)[C@H]1N2C(=O)c1ccccc1F	·	1.1	·	·
CN1CC(C(=O)c2ccc(F)cc2)C(c2ccc(F)cc2)C1 (stereo not given)	3.0	0.9	5.2	3.8
CC/C(=N\Nc1ccccc1)c1c(O)[nH]c(=O)[nH]c1=O	-0.8	-5.1	4.1	·
CC(=O)c1ccc(-c2ccccc2)cc1	4.9	33.7*	15.3	31.9
SMILES	FXN GAA850 act	esBAF inh	Wnt bcat act	MITF TRPM1 HTS
COc1cccc(OCc2cc(C(=O)N3C[C@H]4C[C@@H](C3)c3cccc(=O)n3C4)no2)c1	5.6	72.6*	27.8	100.7*
CN1C(=O)C(=Cc2ccc(N3CCOCC3)o2)C(=O)N(C)C1=O	1.9	·	-0.4	7.7
CC(C)(C)C(=O)c1cn(CC(=O)NCc2ccco2)c2ccccc12	2.6	·	-1.3	84.8*
CN(C)C1C(=O)C(C(N)=O)=C(O)C2(O)C(=O)C3=C(O)c4c(O)cccc4C(C)(O)C3CC12 (stereo not given)	17.3*	3.4	·	-1.0
O=C1c2ccccc2-c2cc3ccccc3cc21	1.1	·	46.0*	33.0
O=C(c1ccccc1)C1NC1c1ccccc1 (stereo not given)	2.2	49.1*	-3.9	18.2
CCC(=O)N1[C@@H]2Cn3c(ccc(-c4ccc(F)cc4)c3=O)[C@H]1[C@@H](C(=O)OC)[C@@H]2CO	·	1.7	·	·
CN1CC(C(=O)c2ccccc2)C(C(=O)c2ccccc2)C1 (stereo not given)	4.1	56.7*	2.4	·
Oc1ccc2c3c1O[C@H]1c4[nH]c5c(c4CC4(O)C(C2)N(CC2CC2)CCC314)CC1(O)[C@H]2Cc3ccc(O)c4c3[C@@]1(CCN2CC1CC1)C5O4 (stereo not given in full)	·	·	2.6	·
COc1ccc(-c2cc(=NCCCCCC(=O)O)c3cc(C)ccc3o2)cc1	2.8	·	-2.1	18.1
O=C1/C(=C/c2ccccc2)C[C@@]2(O)[C@H]3Cc4ccc(O)c5c4[C@@]2(CCN3CC2CC2)C1O5 (stereo not given in full)	-13.4	54.1*	·	-108.4
COc1cc(CC2C(=O)N(C)C(=O)N(C)C2=O)ccc1OCc1ccccc1	2.2	45.9*	28.0	42.7
CN1C(=O)C(Cc2ccc(OCc3ccccc3)cc2)C(=O)N(C)C1=O	2.6	27.3	10.9	70.7
Cc1nn(Cc2ccccc2Cl)c(Cl)c1C(=O)OCC(=O)NC(=O)NC1CCCCC1	2.5	·	3.1	-2.9
Cc1cc(C(=O)OCC(=O)Nc2ccccc2F)c(C)n1C1CC1	6.0	56.6*	9.4	85.3*
CCCN1[C@@H]2c3ccc(-c4cccc(C(=O)N(C)C)c4)c(=O)n3C[C@H]1[C@H](CO)[C@H]2C(=O)OC	·	-3.3	·	·
O=C1CN=C(c2cc([N+](=O)[O-])ccc2Cl)c2cc([N+](=O)[O-])ccc2N1	0.9	1.4	46.8*	·
Cc1cccc(S(=O)(=O)N2[C@@H]3Cn4c(ccc(-c5ccc(F)cc5)c4=O)[C@H]2[C@@H](C(=O)O)[C@@H]3CO)c1	·	1.3	·	·
Cc1ccc(-c2nn(Cc3ccccc3)cc2C=O)cc1C	2.6	87.7*	8.5	-5.2
Cn1c(=O)oc(=O)c2ccccc21	2.9	-5.0	-1.8	-8.4
COC(=O)[C@H]1[C@H](CO)[C@H]2Cn3c(ccc(-c4ccccc4F)c3=O)[C@@H]1N2Cc1cccnc1	·	-3.2	·	·
O=C1NC(=S)NC(=O)C1=Cc1ccc(OCc2ccccc2)cc1	2.3	44.4*	6.5	50.0
CC12CCC(=O)C=C1CCC1C2CCC2(C)C(O)CCC12 (stereo not given)	2.9	10.1	-3.0	-13.8
c1ccc2oc(-c3ccc4c(c3)CNCc3cnnn3-4)cc2c1	·	66.1*	2.6	·
CN1C(=O)C(=Cc2ccc(N3CCCCCC3)o2)C(=O)N(C)C1=S	1.3	40.8*	-2.1	·
CN(C)C(=O)Oc1ccc2c(c1)O/C(=C\c1cccc(Cl)c1)C2=O	2.6	?	4.1	64.5
Cc1nn(CC(C)C)c(Cl)c1C(=O)NC1CCC(C)CC1 (stereo not given)	6.3	66.2*	29.0	95.6*
CN(C)C(=O)Oc1ccc2c(c1)O/C(=C\c1ccc(Cl)cc1)C2=O	5.5	?	8.9	103.7*
O=C(O)[C@@H]1[C@@H](CO)[C@@H]2Cn3c(ccc(-c4ccncc4)c3=O)[C@H]1N2C(=O)C1CCC1	·	-0.9	·	·
